Consider 30 compounds from PubChem BioAssay (NCATS).

Results filed as inconclusive are left out. Entries that show only a call come without a potency. Where a structure was tested more than once in an assay, its records may differ in their call. Activity calls are given as the source filed them. Unless noted, calls follow the shape of the full dose curve.

A short description of one test: Counterscreen qHTS for small molecule stabilizers of the endoplasmic reticulum resident proteome: GLuc-NoTag assay (AID 1508627; active = well fitted curve in the direction sought with a large enough effect; an effect the other way counts as inactive or inconclusive;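 also: SH-SY5Y cells given compound then 100 nM thapsigargin to empty ER calcium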). As to conditions: Gaussia luciferase NoTag secretion counterscreen, luminescence, thapsigargin 100 nM for final 4 h; series mostly up to 76.4 µM. In short, it runs like this:
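Luminescence of Gaussia luciferase secreted into the medium (coelenterazine, 0.07x final, unlysed cells) was the read-out. Human SH-SY5Y neuroblastoma cells constitutively secreting untagged GLuc received compound for 19 h, then 100 nM thapsigargin for 4 h.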
Turning to `CN1C2CCC1CC(OC(=O)C1CCC(C(=O)OC3CC4CCC(C3)N4C)(c3ccccc3)c3ccccc31)C2` (stereo unspecified), the Potency result was “inactive”.
Take `CCCOc1ccc2[nH]cc(C3=CCNCC3)c2n1`: the Potency entry is “inactive”.
Turning to `CC(C)(O)C1OC2CCC3(C)C(O)(CCC4Cc5c([nH]c6ccccc56)C43C)C2=CC1=O` (stereo unspecified), the Potency result was “inactive”.
Consider `OC[C@@H]1[C@@H](O)[C@H](O)[C@H]2[C@@H](O)CCN21`, for which the Potency entry is “inactive”.

The nature of another test: Confirmatory qHTS for small molecule stabilizers of the endoplasmic reticulum resident proteome: Secreted ER Calcium Modulated Protein (SERCaMP) assay (AID 1508628; active = well fitted curve in the direction sought with a large enough effect; an effect the other way counts as inactive or inconclusive; also: nearly all actives have a fitted effect of over 40% in size; also: potency is read from the fitted curve at half-maximal effect). As to conditions: SERCaMP secreted luciferase ER calcium/proteostasis reporter; series mostly up to 76.3 µM. In short, it runs like this:
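SH-SY5Y cells stably expressing GLuc-SERCaMP, treated 16 h with compound (primary 1.53, 7.67, 38.3 uM; confirmation 11 concentrations, up to 76.6 uM), then 100 nM thapsigargin for 4 h. Secreted Gaussia luciferase in medium read by coelenterazine luminescence.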
(qHTS replaces the single test concentration by a dilution series.)
In the case of `CN1C2CCC1CC(OC(=O)C1CCC(C(=O)OC3CC4CCC(C3)N4C)(c3ccccc3)c3ccccc31)C2` (stereo unspecified), the Potency is 4.47 µM (active).
Same read-out and setting: the figure for `CC(C)(O)C1OC2CCC3(C)C(O)(CCC4Cc5c([nH]c6ccccc56)C43C)C2=CC1=O` (stereo unspecified) is 28.2 µM (active).
On to `OC[C@@H]1[C@@H](O)[C@H](O)[C@H]2[C@@H](O)CCN21`, for which the Potency result was “inactive”.

A short description of another test: Cell Viability qHTS for small molecule stabilizers of the endoplasmic reticulum resident proteome (AID 1508629; active = well fitted curve in the direction sought with a large enough effect; an effect the other way counts as inactive or inconclusive;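 also: human SH-SY5Y neuroblastoma cells carrying the GLuc-SERCaMP reporter; compound exposure about 46 h in total before the viability read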). The settings on record: cell viability counter-screen, 100 nM thapsigargin for final 4 h.
As for `CN1C2CCC1CC(OC(=O)C1CCC(C(=O)OC3CC4CCC(C3)N4C)(c3ccccc3)c3ccccc31)C2` (stereo unspecified), the max response was -2.96% (inactive).
As for `CCCOc1ccc2[nH]cc(C3=CCNCC3)c2n1`, the max response was 2.34% (inactive).
In the case of `CC(C)(O)C1OC2CCC3(C)C(O)(CCC4Cc5c([nH]c6ccccc56)C43C)C2=CC1=O` (stereo unspecified), the max response is 28.4% (inactive).

The next test in a line: Cytotoxicity counterscreen for inhibitors of SARS-CoV-2 cell entry (AID 1645845). Also: nearly all actives have a fitted effect of over 50% in size. Also: potency is read from the fitted curve at half-maximal effect. As to conditions: cell viability (SARS-CoV-2 entry assay cells); series mostly up to 57.1 µM. In short, it runs like this: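 48 h compound treatment (after 1 h preincubation), HEK293-ACE2 cells, 37 C/5% CO2; ATP luminescence endpoint; normalized to cell wells and media blanks.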
A general note: Counterscreens check selectivity or assay interference.
Consider `O=C1CCCC(=O)C1C(=O)c1ccc(C(F)(F)F)cc1[N+](=O)[O-]`, for which the Potency result was “inactive”.
In the case of `Cc1ccc(NC(=O)C2(c3ccc4c(c3)OC(F)(F)O4)CC2)nc1-c1cccc(C(=O)O)c1`, the Potency entry is “inactive”.
Regarding `O=C1c2c(O)cccc2[C@@H]([C@@H]2O[C@H](CO)[C@@H](O)[C@H](O)[C@H]2O)c2cc(CO)cc(O)c21`, the Potency entry was “inactive”.
On the same count and under the same terms, the entry for `Cc1c(-c2ccc(O)cc2)n(Cc2ccc(OCCN3CCCCCC3)cc2)c2ccc(O)cc12` is “inactive”; for `CCCNS(=O)(=O)Nc1ncnc(OCCOc2ncc(Br)cn2)c1-c1ccc(Br)cc1` it is “inactive”.
Regarding `Cc1ccccc1O`, the Potency entry is “inactive”.
`COc1ccc(-n2nc(C(N)=O)c3c2C(=O)N(c2ccc(N4CCCCC4=O)cc2)CC3)cc1`: the Potency entry is “inactive”.
In the case of `CC(O)[C@H]1CC[C@H]2[C@@H]3CC[C@@H]4C[C@@H](O)CC[C@]4(C)[C@H]3CC[C@]12C` (stereo partly specified), the Potency entry was “inactive”.
For the compound `CC(C)C(=O)Oc1ccc(CO)cc1[C@H](CCN(C(C)C)C(C)C)c1ccccc1`, the Potency entry is “inactive”.
As to `COc1ccc(CCN(C)CCCC(C#N)(c2ccc(OC)c(OC)c2)C(C)C)cc1OC` (stereo unspecified), the Potency entry was “inactive”.
The same measure, in the same setting: the entry for `CN(C/C=C/c1ccccc1)Cc1cccc2ccccc12` is “inactive”; for `Cc1ccc(C(=O)Nc2cccc(C(F)(F)F)c2)cc1Nc1nc(-c2cccnc2)nc2c1cnn2C` it is “inactive”.
As for `O=S(=O)(c1cccc2c(I)cccc12)N1CCCNCC1`, the Potency entry is “inactive”.
Still for that read-out and setting: the entry for `C[N+]1(CCCCC[N+]2(C)CCCC2)CCCC1` is “inactive”; for `O=C(O)c1nc(=O)[nH]c(=O)[nH]1` it is “inactive”.
Regarding `CCc1cc2c(cc1N1CCC(N3CCOCC3)CC1)C(C)(C)c1[nH]c3cc(C#N)ccc3c1C2=O`, the Potency result is “inactive”.
On to `NC(N)=NCc1cccc(I)c1`, for which the Potency entry is “inactive”.
Still for that read-out and setting: the entry for `CO[C@H]1[C@@H](O)[C@H](N)[C@@H](O[C@H]2O[C@H]([C@H](C)N)CC[C@H]2N)[C@H](O)[C@@H]1N(C)C(=O)CN` is “inactive”; for `O=C(O)/C=C/c1ccccc1` it is “inactive”.
On to `CC(=O)O[C@H]1Cc2ccccc2N(C(N)=O)c2ccccc21`, for which the Potency entry is “inactive”.
In the case of `CC(C)COC(=O)OCN1C(=O)CN(CCN2CC(=O)N(COC(=O)OCC(C)C)C(=O)C2)CC1=O`, the Potency result was “inactive”.
Take `COc1ccc(/C=C/C(=O)Nc2ccccc2C(=O)O)cc1OC`: the Potency was 17.8 µM (active) and inactive.
Same read-out and setting: the entry for `CCc1nc(-c2cccc(C)c2)c(-c2ccnc(NC(=O)c3ccccc3)c2)s1` is “inactive”.
As to `CN(C)CCCN1c2ccccc2CCc2ccccc21`, the Potency entry was “inactive”.
On to `CCC(=O)NCC[C@@H]1CCc2ccc3c(c21)CCO3`, for which the Potency entry was “inactive”.
Still for that read-out and setting: the entry for `CC1(C)CCC(CN2CCN(c3ccc(C(=O)NS(=O)(=O)c4ccc(NCC5CCOCC5)c([N+](=O)[O-])c4)c(Oc4cnc5[nH]ccc5c4)c3)CC2)=C(c2ccc(Cl)cc2)C1` is “inactive”.
